Assay results from PubChem BioAssay AID1159580 (chemical genetic matrix, 2015).
Out of some 5,500 compounds screened, about 2,000 (36%) were called active. Roughly 18% stayed inconclusive and do not appear here. The list shows a part of the results. A number with no mark means an inactive call. Cut-off read from the data, not from the text of the source: active = normalized growth mostly below about 0.91 (no sharp cut-off); inconclusive = no clear call, values can overlap the other calls; inactive = mostly above about 0.92.

Assay: chemical genetic growth profiling, strain panel (AID 1159580);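 note: tested at 20 µM; growth read once vehicle control cultures reached saturation at 30 °C; 1 = growth at the plate median or of vehicle wells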
Details: S. cerevisiae deletion strains, growth OD
[1] = locus YAR019C, strain CDC15, stronger effect = lower value
[2] = locus YBL105C, strain PKC1, stronger effect = lower value
[3] = locus YBR135W, strain CKS1, stronger effect = lower value
[4] = locus YBR136W, strain MEC1, stronger effect = lower value
[5] = locus YBR160W, strain CDC28, stronger effect = lower value
[6] = locus YDL017W, strain CDC7, stronger effect = lower value
[7] = locus YDL028C, strain MPS1, stronger effect = lower value
[8] = locus YDL101C, strain DUN1, stronger effect = lower value
[9] = locus YDL108W, strain KIN28, stronger effect = lower value
[10] = locus YDL132W, strain cdc53, stronger effect = lower value
[11] = locus YDL214C, strain PRR2, stronger effect = lower value
[12] = locus YDR052C, strain DBF4, stronger effect = lower value
[13] = locus YDR054C, strain cdc34, stronger effect = lower value
[14] = locus YDR226W, strain ADK1, stronger effect = lower value
[15] = locus YDR477W, strain SNF1, stronger effect = lower value
[16] = locus YER123W, strain YCK3, stronger effect = lower value
[17] = locus YER133W, strain GLC7, stronger effect = lower value
[18] = locus YFL009W, strain cdc4, stronger effect = lower value
[19] = locus YFL029C, strain CAK1, stronger effect = lower value
[20] = locus YFR003C, strain YPI1, stronger effect = lower value
[21] = locus YFR019W, strain FAB1, stronger effect = lower value
[22] = locus YFR028C, strain CDC14, stronger effect = lower value
[23] = locus YGR040W, strain KSS1, stronger effect = lower value
[24] = locus YGR052W, strain FMP48, stronger effect = lower value
[25] = locus YGR092W, strain DBF2, stronger effect = lower value
[26] = locus YHR030C, strain SLT2, stronger effect = lower value
[27] = locus YHR079C, strain IRE1, stronger effect = lower value
[28] = locus YHR082C, strain KSP1, stronger effect = lower value
[29] = locus YHR205W, strain SCH9, stronger effect = lower value
[30] = locus YIL147C, strain SLN1, stronger effect = lower value
[31] = locus YJL095W, strain BCK1, stronger effect = lower value
[32] = locus YJL128C, strain PBS2, stronger effect = lower value
[33] = locus YJL157C, strain FAR1, stronger effect = lower value
[34] = locus YJR016C, strain ILV3, stronger effect = lower value
[35] = locus YJR066W, strain TOR1 (second series), stronger effect = lower value
[36] = locus YJR066W, strain TOR1, stronger effect = lower value
[37] = locus YKL048C, strain ELM1, stronger effect = lower value
[38] = locus YKL067W, strain YNK1, stronger effect = lower value
[39] = locus YKL101W, strain HSL1, stronger effect = lower value
[40] = locus YKL193C, strain SDS22, stronger effect = lower value
[41] = locus YKL203C, strain TOR2, stronger effect = lower value
[42] = locus YLR113W, strain HOG1, stronger effect = lower value
[43] = locus YLR133W, strain CKI1, stronger effect = lower value
[44] = locus YLR403W, strain SFP1, stronger effect = lower value
[45] = locus YML070W, strain DAK1, stronger effect = lower value
[46] = locus YMR001C, strain CDC5, stronger effect = lower value
[47] = locus YMR205C, strain PFK2 (second series), stronger effect = lower value
[48] = locus YMR277W, strain FCP1, stronger effect = lower value
[49] = locus YNL006W, strain LST8, stronger effect = lower value
[50] = locus YNL020C, strain ARK1, stronger effect = lower value
[51] = locus YNL161W, strain CBK1, stronger effect = lower value
[52] = locus YNL183C, strain NPR1, stronger effect = lower value
[53] = locus YNL207W, strain RIO2, stronger effect = lower value
[54] = locus YNL222W, strain SSU72, stronger effect = lower value
[55] = locus YNL307C, strain MCK1 (second series), stronger effect = lower value
[56] = locus YOL078W, strain AVO1, stronger effect = lower value
[57] = locus YOL136C, strain PFK27, stronger effect = lower value
[58] = locus YOR061W, strain CKA2, stronger effect = lower value
[59] = locus YOR119C, strain RIO1, stronger effect = lower value
[60] = locus YOR231W, strain MKK1, stronger effect = lower value
[61] = locus YOR329C, strain SCD5, stronger effect = lower value
[62] = locus YPL031C, strain PHO85, stronger effect = lower value
[63] = locus YPL153C, strain RAD53, stronger effect = lower value
[64] = locus YPL204W, strain HRR25, stronger effect = lower value
[65] = locus YPL209C, strain IPL1, stronger effect = lower value
[66] = locus YPL256C, strain CLN2, stronger effect = lower value
[67] = locus YPR025C, strain CCL1, stronger effect = lower value
[68] = locus YPR106W, strain ISR1, stronger effect = lower value
[69] = locus YPR111W, strain DBF20, stronger effect = lower value
[70] = strain NNK1, stronger effect = lower value
[71] = strain TSCII, stronger effect = lower value

SMILES: O=S(=O)(Nc1ccccc1Oc1ccccc1)c1ccc(-c2ccno2)s1
- normalized growth [1]: 0.974
- normalized growth [2]: 0.961
- normalized growth [3]: 0.966
- normalized growth [4]: 0.968
- normalized growth [5]: 0.961
- normalized growth [6]: 0.969
- normalized growth [7]: 0.965
- normalized growth [8]: 0.968
- normalized growth [9]: 0.972
- normalized growth [10]: 0.964
- normalized growth [11]: 0.916
- normalized growth [12]: 0.978
- normalized growth [13]: 0.965
- normalized growth [14]: 0.968
- normalized growth [15]: 0.943
- normalized growth [16]: 0.911
- normalized growth [17]: 0.964
- normalized growth [18]: 0.96
- normalized growth [19]: 0.96
- normalized growth [20]: 0.969
- normalized growth [21]: 0.97
- normalized growth [22]: 0.963
- normalized growth [23]: 0.929
- normalized growth [24]: 0.976
- normalized growth [25]: 0.916
- normalized growth [26]: 0.961
- normalized growth [27]: 0.954
- normalized growth [28]: 0.98
- normalized growth [29]: 0.933
- normalized growth [30]: 0.969
- normalized growth [31]: 0.962
- normalized growth [32]: 0.953
- normalized growth [33]: 0.924
- normalized growth [34]: 0.964
- normalized growth [35]: 0.919
- normalized growth [36]: 1
- normalized growth [37]: 0.932
- normalized growth [38]: 0.941
- normalized growth [39]: 0.893
- normalized growth [40]: 0.962
- normalized growth [41]: 0.982
- normalized growth [42]: 0.769 (active)
- normalized growth [43]: 0.914
- normalized growth [44]: 0.891
- normalized growth [45]: 0.906
- normalized growth [46]: 0.968
- normalized growth [47]: 0.948
- normalized growth [48]: 0.965
- normalized growth [49]: 0.973
- normalized growth [50]: 0.924
- normalized growth [51]: 0.968
- normalized growth [52]: 0.954
- normalized growth [53]: 0.966
- normalized growth [54]: 0.961
- normalized growth [55]: 0.932
- normalized growth [56]: 0.963
- normalized growth [57]: 0.908
- normalized growth [58]: 0.921
- normalized growth [59]: 0.995
- normalized growth [60]: 0.888
- normalized growth [61]: 0.968
- normalized growth [62]: 0.944
- normalized growth [63]: 0.93
- normalized growth [64]: 0.927
- normalized growth [65]: 0.965
- normalized growth [66]: 0.873
- normalized growth [67]: 0.971
- normalized growth [68]: 0.946
- normalized growth [69]: 0.929
- normalized growth [70]: 0.948
- normalized growth [71]: 0.967

SMILES: Cc1ccc(-n2cccc2)c(NS(=O)(=O)c2ccc(-c3ccno3)s2)c1
- normalized growth [1]: 0.94
- normalized growth [2]: 0.947
- normalized growth [3]: 0.944
- normalized growth [4]: 0.953
- normalized growth [5]: 0.938
- normalized growth [6]: 0.957
- normalized growth [7]: 0.933
- normalized growth [8]: 0.958
- normalized growth [9]: 0.937
- normalized growth [10]: 0.943
- normalized growth [11]: 0.899
- normalized growth [12]: 0.962
- normalized growth [13]: 0.941
- normalized growth [14]: 0.929
- normalized growth [15]: 0.894
- normalized growth [16]: 0.868
- normalized growth [17]: 0.902
- normalized growth [18]: 0.93
- normalized growth [19]: 0.936
- normalized growth [20]: 0.957
- normalized growth [21]: 0.976
- normalized growth [22]: 0.94
- normalized growth [23]: 0.914
- normalized growth [24]: 0.898
- normalized growth [25]: 0.76
- normalized growth [26]: 0.667 (active)
- normalized growth [27]: 0.847
- normalized growth [28]: 0.888
- normalized growth [29]: 0.862
- normalized growth [30]: 0.941
- normalized growth [31]: 0.816
- normalized growth [32]: 0.891
- normalized growth [33]: 0.921
- normalized growth [34]: 0.941
- normalized growth [35]: 0.889
- normalized growth [36]: 0.816
- normalized growth [37]: 0.924
- normalized growth [38]: 0.885
- normalized growth [39]: 0.894
- normalized growth [40]: 0.941
- normalized growth [41]: 0.979
- normalized growth [42]: 0.774 (active)
- normalized growth [43]: 0.923
- normalized growth [44]: 0.915
- normalized growth [45]: 0.905
- normalized growth [46]: 0.947
- normalized growth [47]: 0.918
- normalized growth [48]: 0.93
- normalized growth [49]: 0.965
- normalized growth [50]: 0.939
- normalized growth [51]: 0.953
- normalized growth [52]: 0.9
- normalized growth [53]: 0.939
- normalized growth [54]: 0.943
- normalized growth [55]: 0.9
- normalized growth [56]: 0.941
- normalized growth [57]: 0.906
- normalized growth [58]: 0.906
- normalized growth [59]: 0.923
- normalized growth [60]: 0.833
- normalized growth [61]: 0.952
- normalized growth [62]: 0.896
- normalized growth [63]: 0.872
- normalized growth [64]: 0.883
- normalized growth [65]: 0.953
- normalized growth [66]: 0.791 (active)
- normalized growth [67]: 0.95
- normalized growth [68]: 0.932
- normalized growth [69]: 0.926
- normalized growth [70]: 0.938
- normalized growth [71]: 0.942
